Laboratory results published in PubChem BioAssay (Tox21).
Inconclusive results are not listed. Active and inactive are the calls of the source. Unless noted, calls follow the shape of the dose curve; as a rule, active = well fitted curve in the direction sought with a large enough effect in the repeat runs; inconclusive = weak or mixed curves; inactive = no such curve, though single readings can be large; an effect the other way counts as inactive or inconclusive.

Assays:
[1] = qHTS assay to identify small molecule agonists of the sonic hedgehog signaling (Shh) pathway (AID 1259368; calls by dose curve;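 also: NIH/3T3-derived 3T3Gli1-Luc cells carrying a stable Gli1-driven firefly luciferase reporter; series mostly up to about 92 µM; nearly all actives have a fitted effect of over 15% in size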)
In short: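 Quantitative high-throughput format using a Gli1-driven firefly luciferase reporter line derived from NIH/3T3 cells. After a 24 hr compound treatment at 37 C and 5% CO2, luminescence reported Gli1 response element activity.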

[2] = qHTS assay to identify small molecule antagonists of the sonic hedgehog signaling (Shh) pathway (AID 1259369; calls by dose curve; also: nearly all actives have a fitted effect of over 45% in size)
In short: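 Stable Gli1-Luc reporter NIH/3T3 clone; quantitative HTS in stimulated mode with conditioned medium. Luminescence measured after 24hr compound treatment at 37 C.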

[3] = qHTS assay to identify small molecule agonists of the androgen receptor (AR) signaling pathway in the presence of an antagonist - cell viability counter screen (AID 1259379);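 also: MDA-kb2 human breast cancer cells carrying an MMTV luciferase reporter; series mostly up to about 92 µM; nearly all actives have a fitted effect of over 25% in size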
In short: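 Nilutamide-containing (3.0uM final) MDA-kb2 cultures, 3,000 cells/well, were treated with compounds across 15 concentrations. After 16 hr at 37C with no CO2, cell viability was determined by CellTiter-Fluor fluorescence in the luciferase assay wells.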

[4] = qHTS assay to identify small molecule agonists of the estrogen receptor beta (ER-beta) signaling pathway - cell viability counter screen (AID 1259380); also: nearly all actives have a fitted effect of over 30% in size
In short: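 Steps: plate ER-beta-UAS-bla HEK293T cells, rest 6 hr; add compounds in DMSO; incubate 16 hr at 37C, 5% CO2; add FRET substrate 2 hr; add CellTiter-Glo, wait 30 min at room temperature; read luminescence.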

[5] = target: Androgen receptor (Homo sapiens) (UniProt P10275); assay: qHTS assay to identify small molecule agonists of the androgen receptor (AR) signaling pathway in the presence of an antagonist (AID 1259381; calls by dose curve; also: nearly all actives have a fitted effect of over 15% in size)
Sequence of Androgen receptor (Homo sapiens) (P10275 whole entry, looked up): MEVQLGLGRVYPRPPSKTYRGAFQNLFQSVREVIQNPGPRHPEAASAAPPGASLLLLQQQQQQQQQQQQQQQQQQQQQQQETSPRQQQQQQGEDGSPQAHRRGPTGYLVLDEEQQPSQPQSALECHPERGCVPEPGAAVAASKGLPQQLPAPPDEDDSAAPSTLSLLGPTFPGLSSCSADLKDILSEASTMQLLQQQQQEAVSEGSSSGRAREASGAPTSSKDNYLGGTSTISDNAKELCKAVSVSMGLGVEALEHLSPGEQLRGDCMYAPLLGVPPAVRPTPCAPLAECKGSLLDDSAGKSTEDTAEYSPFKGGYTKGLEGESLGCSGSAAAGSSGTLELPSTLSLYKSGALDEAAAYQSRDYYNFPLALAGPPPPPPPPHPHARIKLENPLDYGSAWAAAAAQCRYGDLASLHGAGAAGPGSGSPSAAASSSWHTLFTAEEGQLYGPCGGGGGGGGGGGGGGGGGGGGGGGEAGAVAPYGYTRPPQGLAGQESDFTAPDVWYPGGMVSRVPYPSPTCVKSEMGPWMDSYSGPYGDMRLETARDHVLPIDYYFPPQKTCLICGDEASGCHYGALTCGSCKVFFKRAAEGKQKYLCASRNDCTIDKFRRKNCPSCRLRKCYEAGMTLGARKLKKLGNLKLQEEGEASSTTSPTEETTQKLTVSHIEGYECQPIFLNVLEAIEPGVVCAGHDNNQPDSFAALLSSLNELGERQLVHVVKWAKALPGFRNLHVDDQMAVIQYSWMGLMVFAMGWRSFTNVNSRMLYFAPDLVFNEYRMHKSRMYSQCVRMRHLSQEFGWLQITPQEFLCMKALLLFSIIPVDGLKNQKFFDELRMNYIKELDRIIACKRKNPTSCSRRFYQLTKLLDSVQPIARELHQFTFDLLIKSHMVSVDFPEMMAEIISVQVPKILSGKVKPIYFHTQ
In short: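 Reporter-gene luminescence from MDA-kb2 cells exposed 16hr at 37C (0% CO2) to 15-point compound titrations with 3.0uM final nilutamide as AR antagonist.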

[6] = qHTS assay to identify small molecule antagonists of the estrogen receptor beta (ER-beta) signaling pathway - cell viability counter screen (AID 1259382); also: series mostly up to about 92 µM; nearly all actives have a fitted effect of over 55% in size
In short: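 Viability is scored by CellTiter-Glo luminescence (30 min, room temperature) in ER-beta-UAS-bla HEK293T wells already read for reporter fluorescence. Compound exposure lasts 16 hr at 37C alongside 1nM 17-beta-estradiol in charcoal-stripped serum medium.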

[7] = qHTS assay to identify small molecule agonists or antagonists of the thyroid stimulating hormone receptor (TSHR) signaling pathway - wild type cell line counter screen (AID 1259384; calls by dose curve)
In short: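 Wild-type Hek293 cells, 800/well, 18 h at 37C, then compound with Ro20-1724 for 30 min RT. cAMP by HTRF (cAMP-d2/anti-cAMP cryptate), 1 h RT, fluorescence read. 15 concentrations, triplicates.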

[8] = target: Thyrotropin receptor (Homo sapiens) (UniProt P16473); assay: qHTS assay to identify small molecule antagonists of the thyroid stimulating hormone receptor (TSHR) signaling pathway (AID 1259385; calls by dose curve; also: nearly all actives have a fitted effect of over 20% in size)
Sequence of Thyrotropin receptor (Homo sapiens) (P16473 whole entry, looked up): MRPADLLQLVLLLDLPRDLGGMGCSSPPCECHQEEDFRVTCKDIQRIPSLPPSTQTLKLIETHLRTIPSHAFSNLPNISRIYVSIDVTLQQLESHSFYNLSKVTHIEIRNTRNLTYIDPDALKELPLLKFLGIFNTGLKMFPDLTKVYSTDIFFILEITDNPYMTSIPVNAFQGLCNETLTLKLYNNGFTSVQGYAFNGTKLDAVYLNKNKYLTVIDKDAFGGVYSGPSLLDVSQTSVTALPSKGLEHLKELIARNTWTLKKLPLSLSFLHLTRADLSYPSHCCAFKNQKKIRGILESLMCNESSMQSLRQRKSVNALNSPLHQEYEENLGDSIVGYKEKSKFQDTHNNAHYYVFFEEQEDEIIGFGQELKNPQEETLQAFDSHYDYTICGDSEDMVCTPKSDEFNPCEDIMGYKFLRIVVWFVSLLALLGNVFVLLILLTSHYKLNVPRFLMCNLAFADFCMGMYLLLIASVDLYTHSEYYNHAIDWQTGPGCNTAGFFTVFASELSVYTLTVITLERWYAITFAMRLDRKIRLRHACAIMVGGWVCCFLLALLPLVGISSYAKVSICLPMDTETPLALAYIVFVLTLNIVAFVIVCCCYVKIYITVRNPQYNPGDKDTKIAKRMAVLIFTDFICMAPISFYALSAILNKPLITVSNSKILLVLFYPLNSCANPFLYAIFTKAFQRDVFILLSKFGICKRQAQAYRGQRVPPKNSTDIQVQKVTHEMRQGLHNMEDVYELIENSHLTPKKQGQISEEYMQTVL
In short: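 TSHR-HEK293 cells (800/well) plated 18 h, then compounds with Ro20-1724 and TSH at 1.5 ng/mL final, 30 min at room temperature. cAMP quantified by HTRF (cAMP-d2/anti-cAMP-cryptate, 1 h); 15 concentrations in triplicate.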

[9] = qHTS assay to identify small molecule agonists of the estrogen receptor alpha (ER-alpha) signaling pathway in the presence of an antagonist - cell viability counter screen (AID 1259386);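 also: series mostly up to about 92 µM; cells exposed to compounds for 22 h at 37 °C before the viability read; nearly all actives have a fitted effect of over 30% in size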
In short: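 In this counter screen, compound effects on VM7Luc4E2 viability were tested in the presence of the antagonist ICI-182,780 at 10.0nM final. Compounds were dosed at 15 concentrations, exposure lasted 22hr, and the CellTiter-Fluor signal was read.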

[10] = target: Progesterone receptor (Homo sapiens) (UniProt P06401); assay: qHTS assay to identify small molecule agonists of the progesterone receptor (PR) signaling pathway (AID 1346784; calls by dose curve; also: nearly all actives have a fitted effect of over 30% in size)
Sequence of Progesterone receptor (Homo sapiens) (P06401 whole entry, looked up): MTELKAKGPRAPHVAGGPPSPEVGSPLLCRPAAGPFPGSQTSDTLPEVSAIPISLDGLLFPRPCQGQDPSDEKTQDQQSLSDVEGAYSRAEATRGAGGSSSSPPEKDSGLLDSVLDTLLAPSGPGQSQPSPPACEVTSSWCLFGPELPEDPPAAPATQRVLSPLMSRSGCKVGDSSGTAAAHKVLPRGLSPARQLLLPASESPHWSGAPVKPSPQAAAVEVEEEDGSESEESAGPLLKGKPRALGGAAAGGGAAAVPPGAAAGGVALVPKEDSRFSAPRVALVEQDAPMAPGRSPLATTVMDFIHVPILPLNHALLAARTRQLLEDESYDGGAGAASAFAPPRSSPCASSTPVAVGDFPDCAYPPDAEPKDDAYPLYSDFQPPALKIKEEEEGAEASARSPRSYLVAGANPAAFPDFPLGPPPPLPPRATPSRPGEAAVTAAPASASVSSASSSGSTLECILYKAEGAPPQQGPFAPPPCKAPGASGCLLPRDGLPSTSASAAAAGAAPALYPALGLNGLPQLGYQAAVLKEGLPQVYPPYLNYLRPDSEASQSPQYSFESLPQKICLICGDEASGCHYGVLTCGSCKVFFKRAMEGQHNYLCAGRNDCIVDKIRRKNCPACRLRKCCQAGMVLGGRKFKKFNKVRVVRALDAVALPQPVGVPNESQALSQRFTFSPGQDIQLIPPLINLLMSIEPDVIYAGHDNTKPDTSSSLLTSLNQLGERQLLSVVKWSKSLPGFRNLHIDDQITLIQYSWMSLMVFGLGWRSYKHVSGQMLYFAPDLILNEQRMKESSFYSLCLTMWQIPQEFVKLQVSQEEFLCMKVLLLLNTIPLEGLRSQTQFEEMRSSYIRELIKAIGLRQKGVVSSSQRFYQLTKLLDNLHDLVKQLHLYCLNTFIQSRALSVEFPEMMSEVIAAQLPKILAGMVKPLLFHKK
In short: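 PR-UAS-bla HEK 293T cells carrying a UAS-driven beta-lactamase reporter were seeded in medium with 2% charcoal-stripped FBS, preincubated 6 hr at 37C, then exposed to compounds in DMSO for 16 hr; agonism was read by LiveBLAzer B/G FRET fluorescence.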

[11] = target: Progesterone receptor (Homo sapiens) (UniProt P06401); assay: qHTS assay to identify small molecule antagonists of the progesterone receptor (PR) signaling pathway (AID 1346795; active = well fitted inhibition curve with a large enough effect in the signal ratio in the repeat runs, not every such curve was filed as active; the % refers to the signal ratio)
In short: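 PR-UAS-bla HEK293T cells carrying a UAS-driven beta-lactamase reporter were plated in medium with 2% charcoal-stripped FBS and rested 6 hr at 37C. Compounds were added with 1 nM R5020 (final) for 16 hr, then FRET substrate loaded 2 hr at room temperature.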

[12] = qHTS assay to identify small molecule antagonists of the progesterone receptor (PR) signaling pathway - cell viability counter screen (AID 1346798); also: series mostly up to about 92 µM; nearly all actives have a fitted effect of over 50% in size
In short: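 PR-UAS-bla HEK293T cells in medium with 2% charcoal-stripped FBS were treated with compounds plus R5020 for 16 hr at 37C. Cell viability was then read by CellTiter-Glo luminescence after 30 min at room temperature in the same wells.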

[13] = qHTS assay to identify small molecule agonists of the progesterone receptor (PR) signaling pathway - cell viability counter screen (AID 1346799; calls by dose curve; also: nearly all actives have a fitted effect of over 45% in size)
In short: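 PR-UAS-bla HEK293T cells, 3,000 per well in medium with 2% charcoal-stripped FBS, were preincubated 6 hr at 37C, then exposed to compounds for 16 hr; viability was read as CellTiter-Glo luminescence after 30 min at room temperature.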

[14] = qHTS assay to identify small molecule antagonists of the TGF-beta/Smad signaling pathway - cell viability counter screen (AID 1346824); also: nearly all actives have a fitted effect of over 50% in size
In short: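 SBE-bla HEK 293T cells, incubated overnight, then compound plus 0.25 ng/mL TGF-beta1 (stock added) for 5 hr at 37 C. Viability was read in the same wells by CellTiter-Glo luminescence after 30 min at room temperature.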

[15] = qHTS assay to identify small molecule agonists of the TGF-beta/Smad signaling pathway - cell viability counter screen (AID 1346829); also: top concentration of the series differs between compounds; nearly all actives have a fitted effect of over 45% in size
In short: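 HEK 293T SBE-bla line, 5 hr compound exposure at 37 C, multiplexed CellTiter-Glo viability read by luminescence.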

[16] = qHTS assay to identify small molecule agonists of the TGF-beta/Smad signaling pathway (AID 1346859; active = well fitted activation curve with a large enough effect in the signal ratio in the repeat runs, not every such curve was filed as active; the % refers to the signal ratio; also: series mostly up to about 77 µM)
In short: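 HEK 293T cells stably carrying a beta-lactamase reporter driven by the Smad binding element were seeded overnight, exposed to DMSO-dissolved compounds for 5 hr at 37 C, 5% CO2, then loaded with FRET substrate for 2 hr at room temperature.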

[17] = target: Thyrotropin-releasing hormone receptor (Homo sapiens) (UniProt P34981); assay: qHTS assay to identify small molecule antagonists of the thyrotropin-releasing hormone receptor (TRHR) signaling pathway (AID 1346877; active = well fitted inhibition curve with a large enough effect in the repeat runs, not every such curve was filed as active; also: series mostly up to about 51 µM)
Sequence of Thyrotropin-releasing hormone receptor (Homo sapiens) (P34981 whole entry, looked up): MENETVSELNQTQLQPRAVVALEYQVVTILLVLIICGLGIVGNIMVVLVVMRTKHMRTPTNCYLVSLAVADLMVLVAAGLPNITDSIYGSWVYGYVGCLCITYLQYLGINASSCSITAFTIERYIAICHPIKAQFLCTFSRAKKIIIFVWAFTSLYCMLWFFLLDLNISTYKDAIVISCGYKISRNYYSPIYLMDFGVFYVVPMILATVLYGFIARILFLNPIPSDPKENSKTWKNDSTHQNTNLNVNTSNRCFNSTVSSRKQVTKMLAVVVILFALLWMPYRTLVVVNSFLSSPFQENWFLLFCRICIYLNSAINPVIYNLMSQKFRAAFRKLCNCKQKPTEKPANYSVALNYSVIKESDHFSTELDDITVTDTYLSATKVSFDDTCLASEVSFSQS
In short: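 Kinetic fluorescence (3 min, 1 s resolution) following stimulation with TRH at 1 nM final; HEK293 cells bearing human TRHR; 5 min compound preincubation at RT; concentration-response over 15 points, triplicates.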

[18] = target: Estrogen receptor beta (Homo sapiens) (UniProt Q92731); assay: qHTS assay to identify small molecule agonists of the estrogen receptor beta (ER-beta) signaling pathway (AID 1259377; active = well fitted activation curve with a large enough effect in the signal ratio in the repeat runs, not every such curve was filed as active; the % refers to the signal ratio)
Sequence of Estrogen receptor beta (Homo sapiens) (Q92731 whole entry, looked up): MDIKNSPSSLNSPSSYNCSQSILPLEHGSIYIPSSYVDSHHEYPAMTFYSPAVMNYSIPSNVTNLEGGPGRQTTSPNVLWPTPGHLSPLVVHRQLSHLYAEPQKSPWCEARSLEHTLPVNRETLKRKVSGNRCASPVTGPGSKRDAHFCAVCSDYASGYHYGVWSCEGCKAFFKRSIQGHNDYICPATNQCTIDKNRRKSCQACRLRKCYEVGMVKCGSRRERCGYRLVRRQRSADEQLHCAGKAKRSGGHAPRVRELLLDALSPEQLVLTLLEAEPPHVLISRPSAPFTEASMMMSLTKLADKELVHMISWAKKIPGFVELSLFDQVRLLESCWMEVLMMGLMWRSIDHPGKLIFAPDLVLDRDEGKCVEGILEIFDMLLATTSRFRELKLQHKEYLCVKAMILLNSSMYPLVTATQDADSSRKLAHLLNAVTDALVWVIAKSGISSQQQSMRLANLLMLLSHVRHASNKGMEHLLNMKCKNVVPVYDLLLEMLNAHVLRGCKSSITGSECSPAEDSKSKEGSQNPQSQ
In short: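 ER-beta-UAS-bla HEK293T (GripTite) cells carrying a UAS-driven beta-lactamase reporter, in medium with 2% charcoal-stripped FBS, were exposed to compounds for 16 hr at 37C; LiveBLAzer B/G FRET substrate was then added and fluorescence read after 2 hours at room temperature.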

[19] = target: Estrogen receptor (Homo sapiens) (UniProt P03372); assay: qHTS assay to identify small molecule agonists of the estrogen receptor alpha (ER-alpha) signaling pathway in the presence of an antagonist (AID 1259383; calls by dose curve; also: top concentration of the series differs between compounds; nearly all actives have a fitted effect of over 15% in size)
Sequence of Estrogen receptor (Homo sapiens) (P03372 whole entry, looked up): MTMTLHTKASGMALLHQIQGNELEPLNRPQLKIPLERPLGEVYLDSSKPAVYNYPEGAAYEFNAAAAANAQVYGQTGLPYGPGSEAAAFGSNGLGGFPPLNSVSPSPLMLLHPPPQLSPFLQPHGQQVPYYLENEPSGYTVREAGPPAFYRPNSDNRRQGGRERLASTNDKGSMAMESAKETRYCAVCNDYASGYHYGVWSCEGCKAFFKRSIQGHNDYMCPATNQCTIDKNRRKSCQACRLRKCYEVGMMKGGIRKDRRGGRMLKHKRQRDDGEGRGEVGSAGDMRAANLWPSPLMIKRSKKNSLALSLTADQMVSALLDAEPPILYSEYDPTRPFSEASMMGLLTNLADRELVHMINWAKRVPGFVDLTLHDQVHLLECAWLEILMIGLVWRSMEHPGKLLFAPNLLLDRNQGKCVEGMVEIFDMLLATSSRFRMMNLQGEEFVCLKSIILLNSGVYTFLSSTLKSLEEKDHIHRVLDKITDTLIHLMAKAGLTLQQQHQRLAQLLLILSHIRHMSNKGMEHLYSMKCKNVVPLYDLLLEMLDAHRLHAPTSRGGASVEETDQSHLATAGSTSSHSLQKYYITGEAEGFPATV
In short: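 Readout was ERE-driven luciferase luminescence in VM7Luc4E2 cells, which express full-length ER-alpha endogenously. Compounds were tested at 15 concentrations for 22hr alongside 10.0nM ICI-182,780 (final concentration).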

Measured: Potency

C=C(C)C(=O)OCCN(CC)CC
not listed: [18] | [19]
inactive: all other assays above

CCOCCOCCOCC
not listed: [5] | [7] | [8] | [10] | [11] | [16] | [19]
inactive: all other assays above

COc1cc2c(cc1OC)C(=O)CC2
not listed: [7] | [9] | [18]
inactive: all other assays above

O=C(CCNNC(=O)c1ccncc1)NCc1ccccc1
not listed: [5] | [18]
inactive: all other assays above

O=C(NCCN1CCOCC1)c1ccc(Cl)cc1
not listed: [5] | [17] | [19]
inactive: all other assays above

O=C(CCN1CCN(CCO)CC1)N1c2ccccc2Sc2ccc(C(F)(F)F)cc21
not listed: [13] | [18]
inactive: all other assays above

COC(=O)c1ccccc1C(=O)c1ccc(OCCN2CCCCC2)cc1
not listed: [4] | [5] | [7] | [9]
inactive: all other assays above
